Laboratory results taken from PubChem BioAssay AID463173 (ICCB-Longwood Screening Facility, Harvard Medical School, 2010).
Out of some 52,000 compounds screened, about 4,300 (8.3%) were called active. Only a selection was taken, and actives are over-represented in it overall. Unmarked numbers belong to inactive results. Cut-off read from the data, not from the text of the source: active = survival mostly below about 52% (no sharp cut-off); inactive = mostly above about 56%.

test system: DeltatarO mutant; experiment: S. aureus survival, RN4220 and DeltatarO strains – OD600, teichoic acid synthesis inhibitors, primary screen (AID 463173); details: S. aureus RN4220 wild type/DeltatarO growth, OD600, 18 h, hits give low values, concentration not given here

SMILES | survival
CSc1ccc(/C=C/c2nc3ccccc3c(=O)n2-c2cccc(Cl)c2C)cc1 | 80%
CCc1ccc(-n2nc(C)c3c2NC(=O)CSC3c2ccccc2C)cc1 (stereo not given) | 57%
O=c1c2ccccc2nc(/C=C/c2ccccc2F)n1-c1cccc(O)c1 | 2% (active)
Cc1ccccc1-n1nc(C)c2c1NC(=O)CSC2c1ccc(Cl)cc1 (stereo not given) | 21% (active)
Cc1c(/C(CC(C)C)=N/O)c2ccccc2n1C | 79%
Cc1ccc(-n2c(/C=C\c3ccc(F)c(F)c3)nc3ccccc3c2=O)c(C)c1 | 98%
Cc1cccc(-n2c(-c3ccco3)nc3ccccc3c2=O)c1 | 94%
Nc1c(C(=O)Nc2ccc(Cl)c(C(F)(F)F)c2)sc2nc3c(cc12)N1CCC3CC1 | 4% (active)
Cc1cccc(C)c1OCC(=O)Nc1ccc(Cl)cc1C(=O)c1ccccc1 | 17% (active)
CCCCC12CN3CC(C)(CN(C1)C3c1ccccn1)C2=O (stereo not given) | 79%
O=C(COc1ccccc1)N1CCN(CC(O)COc2ccccc2)CC1 (stereo not given) | 68%
CCOC(=O)C1=C(C)OC(N)=C(C#N)C12C(=O)N1c3c(cccc32)C(C)CC1(C)C (stereo not given) | 51%
OC1(c2ccc(F)cc2)CC2CCC(C1)N2Cc1nnnn1C1CCCCC1 (stereo not given) | 97%
Cc1cc(C=C(C#N)C#N)c(C)n1C1CCCC1 | 64%
Cc1ccc(-c2nc(CN3C(=O)CN=C(c4ccccc4)c4ccccc43)c(C)o2)cc1 | 49%
CN1C(=O)C(Cc2nc3ccccc3c(=O)n2-c2ccccc2)c2ccccc21 (stereo not given) | 85%
O=C(Nc1ccc(Br)cc1C(=O)c1ccccc1)c1ccccc1 | -1% (active)
COc1ccc(C2(CN)CCOCC2)cc1 | 88%
CCC(C)c1c(O)[nH]c(=S)[nH]c1=O (stereo not given) | 82%
COc1ccc(Br)cc1CN1CCN(C(=O)Cc2ccccc2)CC1 | 73%
Cc1cccc(OC(C)C(=O)NCC2(N(C)C)CCCCC2)c1C (stereo not given) | 92%
COc1ccc(N=C2SCCCN2C)cc1 | 99%
Cc1ccc(OCC(=O)N2CCN(CCc3ccncc3)CC2)cc1 | 86%
COc1cc2[nH]c(=O)n(-c3ccc(C)cc3)c(=O)c2cc1OC | 94%

SMILES | survival
O=c1cccc2n1CC1CC2CN(c2ncnc3c2cnn3-c2ccc(Cl)cc2)C1 (stereo not given) | 52%
CCN1CCN(C(=O)COc2ccc(S(=O)(=O)N(C)Cc3ccccc3)cc2)CC1 | 87%
Cc1ccc(NC(=O)N(Cc2ccc3c(c2)OCO3)C2CCN(Cc3ccccc3)CC2)cc1C | 17% (active)
O=c1c2ccccc2nc(/C=C\c2ccc(F)cc2)n1-c1ccccc1F | 94%
O=C1CC(=O)N(C2CCCCC2)C(=O)N1 | 77%
O=C(CNC1CCCCC1)N1CCC2(CC1)OCCO2 | 116%
Cc1ccc(-n2c(/C=C/c3cccc(C(F)(F)F)c3)nc3ccccc3c2=O)cc1 | 72%
O=S1(=O)N(Cc2ccccc2Cl)CCCN1Cc1ccccc1Cl | 10% (active)
N#Cc1cc2c(nc1SCC(=O)Nc1cccc(F)c1)C1CCN2CC1 | -4% (active)
CSc1ccc(C(c2c(O)c3ccccc3oc2=O)c2c(C)n(C)n(-c3ccccc3)c2=O)cc1 (stereo not given) | 128%
O=C(Nc1ccc2c(c1)OCCO2)c1cccn(Cc2cccc(F)c2)c1=O | 84%
CCN(CC)C(=O)c1ccc(NC(=O)CCn2nc(-c3ccc(Cl)cc3)c3ccccc3c2=O)cc1 | 47% (active)
Cc1ccc(-c2nn3c(=O)cc(CN4CCN(C(=O)COc5ccc(C)c(C)c5)CC4)nc3s2)cc1 | 81%
CC1CN2CCC3=C(CCCC3)C2(C)C1 (stereo not given) | 77%
CN(C)C(=O)Oc1cccc2cccnc12 | 76%
O=C(Nc1ccon1)c1cccn(Cc2cccc([N+](=O)[O-])c2)c1=O | 102%
CCC(C)N1CCN(Cc2cc(OC)c(OC)cc2OC)CC1 (stereo not given) | 108%
COC(=O)CC1=C(C(=O)OC)C2(C(=O)Nc3ccc(F)cc32)C(C#N)=C(N)O1 (stereo not given) | 65%
Cc1cccc(-n2c(/C=C\c3cccc(Br)c3)nc3ccccc3c2=O)c1 | 113%
Cc1nnc(NC(=O)c2cccn(Cc3ccccc3F)c2=O)s1 | 94%
COc1ccccc1NC(=O)N(Cc1ccc2c(c1)OCO2)C1CCN(Cc2ccccc2)CC1 | 88%
O=C1NC(=O)C(=Cc2ccc(N3CCOCC3)cc2)C(=O)N1 | 80%
Cc1ccc(-n2c(/C=C/c3ccccc3)nc3ccccc3c2=O)cc1C | 78%
CCN(CC)C(=O)c1ccc(NC(=O)Cn2nc(-c3ccc(C)cc3)c3ccccc3c2=O)cc1 | 50%

SMILES | survival
CCCC12CN3CC(CCC)(CN(C1)C3c1ccccn1)C2=O (stereo not given) | 84%
O=C1CN=C(c2ccccc2)c2cc(Cl)ccc2N1Cc1ccc(Cl)cc1 | 66%
C=CCN1C(=O)CN=C(c2cccs2)c2c1sc1c2CCC1 | 92%
CCOC(=O)CC1=C(C(=O)OCC)C2(C(=O)N(C)c3ccccc32)C(C#N)=C(N)O1 (stereo not given) | 0% (active)
Cc1ccc(-n2c(/C=C/c3ccc(Br)s3)nc3ccccc3c2=O)cc1 | 85%
Cc1cccc(CSc2nc3c(cc2C#N)CN(C)CC3)c1 | 101%
COc1ccccc1-n1c(/C=C/c2ccccc2)nc2ccccc2c1=O | 67%
COc1cccc(/C=C/c2nc3ccccc3c(=O)n2-c2ccc(Cl)cc2)c1OC | 88%
O=C(Nc1ccc(F)c([N+](=O)[O-])c1)c1cccn(Cc2ccccc2)c1=O | 115%
Cc1ccc(NC(=O)Cn2cc(C(=O)c3ccccc3)c3ccccc32)cc1 | 122%
Cc1ccccc1-n1c(/C=C/c2ccc(O)cc2)nc2ccccc2c1=O | 35% (active)
COc1ccc(Br)cc1C1SCC(=O)Nc2c1c(C)nn2-c1ccccc1C (stereo not given) | 43%
CC(N)Cc1cn(Cc2ccccc2)c2ccccc12 (stereo not given) | 112%
N#Cc1cc2c(nc1SCC(=O)Nc1ccc(C(F)(F)F)cc1)C1CCN2CC1 | 8% (active)
Cc1c(C(c2ccc(O)cc2)c2c(O)c3ccccc3oc2=O)c(=O)n(-c2ccccc2)n1C (stereo not given) | 47% (active)
CCc1ccccc1NC(=O)c1cccn(Cc2ccccc2F)c1=O | 47% (active)
O=C(COc1ccccc1[N+](=O)[O-])N1CCN(CCc2ccncc2)CC1 | 90%
COc1ccc(-c2nc(CN3C(=O)CN=C(c4ccccc4Cl)c4cc(Cl)ccc43)c(C)o2)cc1OC | 63%
Cc1ccc(-n2c(/C=C/c3cc(Br)cs3)nc3ccccc3c2=O)cc1C | 71%
N#Cc1cc2c(nc1SCC(=O)Nc1ccc(F)c(Cl)c1)C1CCN2CC1 | -2% (active)
COc1ccc(OC)c(NC(=O)Cn2cc(C(=O)c3ccccc3)c3ccccc32)c1 | 59%
Nc1c(C(=O)Nc2cccc(Br)c2)sc2nc3c(cc12)N1CCC3CC1 | 40% (active)
N#CSCC(=O)N1c2ccccc2CCc2ccccc21 | 3% (active)
O=C(Nc1ccc(Br)cc1C(=O)c1ccccc1Cl)c1ccccc1F | 52%

SMILES | survival
CCCCc1nc2ccccc2c(=O)n1-c1cccc(OC)c1 | 119%
COc1cccc(-n2c(/C=C/c3ccccc3O)nc3ccccc3c2=O)c1 | 4% (active)
Cc1cccc(-n2c(/C=C/c3cn(C)c4ccccc34)nc3ccccc3c2=O)c1 | 21% (active)
CCC(C(=O)Nc1ccccc1F)N1C(=O)CN=C(c2ccccc2)c2ccccc21 (stereo not given) | 84%
COC1=CC23CCN(C)C(Cc4ccc(OC)c(O)c42)C3=CC1=O (stereo not given) | 84%
Cc1cc(N)n(C2CCN(C)CC2)n1 | 94%
Cc1ccccc1-n1c(/C=C/c2c(C)[nH]c3ccccc23)nc2ccccc2c1=O | 18% (active)
Cc1ccc(Cn2cccc(C(=O)Nc3ccc4c(c3)OCCO4)c2=O)cc1 | 83%
COc1ccc(-c2nc(CN3C(=O)CN=C(c4ccccc4)c4ccccc43)c(C)o2)cc1OC | 97%
Cc1ccccc1-n1c(/C=C/c2ccc(N(C)C)cc2)nc2ccccc2c1=O | 8% (active)
O=S1(=O)N(Cc2ccccc2)CCCN1Cc1ccc(F)cc1Cl | 87%
CCSc1nnc(NC(=O)c2cccn(Cc3ccc(Cl)cc3)c2=O)s1 | 73%
O=C(Nc1ccc(F)c(Cl)c1)N(Cc1ccc2c(c1)OCO2)C1CCN(Cc2ccccc2)CC1 | 68%
CCCC1=Nc2cc(C(=O)NCCCN(CC)CC)ccc2Sc2ccccc21 | 138%
CCOc1ccc2nc(NC(=O)c3cccn(Cc4ccccc4)c3=O)sc2c1 | 94%
COc1ccccc1CN1CCN(C(=O)COc2cccc(C)c2)CC1 | 162%
CCN(CC)c1ccc(C=C(C#N)C#N)cc1 | 91%
O=c1c2ccccc2nc(/C=C/c2cccc3ccccc23)n1-c1ccc(Cl)cc1 | 78%
Cc1ccc(NC(=O)CN2C(=O)CN=C(c3ccccc3)c3ccccc32)cc1Cl | 122%
CC1CC(=O)C2CCCCC2N1 (stereo not given) | 84%
COc1ccc(C(C(=O)NC2CCCCC2)N(CCN2CCOCC2)C(=O)Cc2c[nH]c3ccccc23)cc1OC (stereo not given) | 59%
Cc1cc(OCC(=O)N2CCN(CCc3ccncc3)CC2)cc(C)c1Cl | 57% (active)
O=C1/C(=C\c2cc3c(cc2Cl)OCO3)N2CCC1CC2 | 87%
